Among the test systems are MOLT-4 leukemia; SR leukemia; RPMI-8226 leukemia; OVCAR-8 ovarian; OVCAR-5 ovarian; OVCAR-4 ovarian; SK-OV-3 ovarian; IGROV1 ovarian; OVCAR-3 ovarian; NCI/ADR-RES ovarian; T-47D breast; BT-549 breast; MDA-MB-435 melanoma; SW-620 colon; MCF7 breast; HCT-116 colon; HCC-2998 colon; KM12 colon; HS 578T breast.
What all share (assay): NCI-60 one-dose screen, 48 h (100 = growth as untreated, 0 = no growth, -100 = all killed)
What all share (conditions): 10 µM unless noted

Values joined by “and” are separate entries in the source; they are usually repeats but may differ in a detail not shown here. Identical values can stand only once. The panel holds about 83,000 compounds, 20% with a hit somewhere; the sample as a whole holds those more often.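 Each cell line was grown in a 96-well plate and treated with one concentration of compound for 48 hours. Values below 10 were considered active.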 Active and inactive are the calls of the source.

As to `NC(N)=NC(N)=Nc1ccc(Cl)cc1`, the growth is 93.3% (inactive) in the experiment with MOLT-4 leukemia; 94.9% (inactive) in the experiment with SR leukemia; 94.2% (inactive) in the experiment on RPMI-8226 leukemia; 121% (inactive) with OVCAR-8 ovarian; 92.1% (inactive) in the experiment with OVCAR-5 ovarian; 96.3% (inactive) in the experiment with OVCAR-4 ovarian. For the same compound, the growth is 110% (inactive) in the experiment on SK-OV-3 ovarian; 116% (inactive) in the experiment with IGROV1 ovarian; 105% (inactive) in the experiment with OVCAR-3 ovarian; 113% (inactive) with NCI/ADR-RES ovarian; 109% (inactive) in the experiment on T-47D breast; 104% (inactive) with BT-549 breast. Further, the growth with MDA-MB-435 melanoma is 101% (inactive); in the experiment with SW-620 colon, 102% (inactive); in the experiment on MCF7 breast, 103% (inactive); in the experiment on HCT-116 colon it was 109% (inactive); with HCC-2998 colon, 107% (inactive); in the experiment with KM12 colon it was 112% (inactive).
`CCCN1C(=O)NC(=O)C(CC)(N2C(=O)c3c(F)c(F)c(F)c(F)c3C2=O)C1=O` (centres undefined): the growth in the experiment on MOLT-4 leukemia was -79.6% (active); in the experiment on SR leukemia, -76.5% (active); in the experiment on RPMI-8226 leukemia it was -30% (active); in the experiment on OVCAR-8 ovarian, -56.7% (active); in the experiment with OVCAR-4 ovarian it was -43.1% (active); with SK-OV-3 ovarian it was -25.4% (active). Moreover, the growth is -77.9% (active) in the experiment with IGROV1 ovarian; -96.4% (active) in the experiment with OVCAR-3 ovarian; -24.6% (active) with HS 578T breast; -28.5% (active) with NCI/ADR-RES ovarian; -52.3% (active) in the experiment on T-47D breast; -78.8% (active) in the experiment with BT-549 breast. Besides, the growth was -60.3% (active) in the experiment with MDA-MB-435 melanoma; -92.9% (active) in the experiment on SW-620 colon; -76.5% (active) in the experiment with MCF7 breast; -78.2% (active) with HCT-116 colon; -87% (active) in the experiment on HCC-2998 colon; -96.2% (active) in the experiment with KM12 colon.
In the case of `O=NN1CCCCC1`, the growth in the experiment with MOLT-4 leukemia is 115% (inactive); in the experiment on SR leukemia it was 106% (inactive); in the experiment on RPMI-8226 leukemia, 114% (inactive); in the experiment on OVCAR-8 ovarian it was 111% (inactive); in the experiment on OVCAR-4 ovarian, 110% (inactive); in the experiment with SK-OV-3 ovarian it was 107% (inactive). The growth in the experiment with IGROV1 ovarian was 116% (inactive); in the experiment with OVCAR-3 ovarian it was 112% (inactive); in the experiment with HS 578T breast, 97.3% (inactive); with NCI/ADR-RES ovarian, 110% (inactive); in the experiment on T-47D breast, 102% (inactive); in the experiment on BT-549 breast, 104% (inactive). The growth in the experiment with MDA-MB-435 melanoma is 118% (inactive); with SW-620 colon, 107% (inactive); in the experiment on MCF7 breast, 90.8% (inactive); in the experiment with HCT-116 colon, 108% (inactive); with KM12 colon, 104% (inactive).
With `COc1ccc(/C=C(/C)[N+](=O)[O-])cc1OC`, the growth in the experiment with MOLT-4 leukemia is 0.86% (active) and -1.19% (active); in the experiment with SR leukemia, -21.8% (active) and -5.49% (active); with RPMI-8226 leukemia, -17.9% (active) and -7.74% (active); with OVCAR-8 ovarian, 6.5% (active); in the experiment on OVCAR-5 ovarian, 91.4% (inactive) and 66.7% (inactive); in the experiment with OVCAR-4 ovarian it was 32.7% (inactive). For the same compound, the growth was 112% (inactive) and 108% (inactive) with SK-OV-3 ovarian; 10.8% (inactive) and -20.9% (active) in the experiment with IGROV1 ovarian; -94.1% (active) and -99.7% (active) in the experiment with OVCAR-3 ovarian; 74.7% (inactive) and 3.26% (active) in the experiment with NCI/ADR-RES ovarian; 2.51% (active) and -36.5% (active) in the experiment with T-47D breast; 60.2% (inactive) in the experiment with BT-549 breast. In addition, the growth was 14.8% (inactive) and 8.73% (active) in the experiment on MDA-MB-435 melanoma; -71.8% (active) and -74.3% (active) with SW-620 colon; -16.3% (active) and 4.76% (active) in the experiment with MCF7 breast; -69.8% (active) and -100% (active) in the experiment on HCT-116 colon; 49% (inactive) and 37.1% (inactive) with KM12 colon.
Consider `CN1C2CCC1[C@@H](COC(=O)c1ccccc1)[C@@H](O)C2` (some centres undefined), for which the growth in the experiment on MOLT-4 leukemia is 97.8% (inactive); in the experiment with SR leukemia, 105% (inactive); in the experiment with RPMI-8226 leukemia, 77.7% (inactive); in the experiment with OVCAR-8 ovarian, 103% (inactive); in the experiment with OVCAR-5 ovarian, 106% (inactive); in the experiment on OVCAR-4 ovarian it was 103% (inactive). For the same compound, the growth in the experiment with SK-OV-3 ovarian is 107% (inactive); with OVCAR-3 ovarian it was 111% (inactive); in the experiment on HS 578T breast, 119% (inactive); in the experiment with NCI/ADR-RES ovarian it was 110% (inactive); in the experiment on T-47D breast, 124% (inactive); in the experiment with BT-549 breast, 143% (inactive). The growth with MDA-MB-435 melanoma is 121% (inactive); in the experiment on SW-620 colon, 111% (inactive); with MCF7 breast, 97.3% (inactive); in the experiment on HCT-116 colon, 101% (inactive); in the experiment on HCC-2998 colon it was 105% (inactive); in the experiment on KM12 colon, 103% (inactive).
Consider `C=C1C(=O)OC2CC3(C)OC3C3OC3C3=CC(OC3=O)C12` (centres undefined), for which the growth with MOLT-4 leukemia was -30.3% (active) and 58.3% (inactive); in the experiment on SR leukemia it was 10.7% (inactive) and 47.9% (inactive); in the experiment on RPMI-8226 leukemia it was 97.9% (inactive) and 38% (inactive); with OVCAR-8 ovarian it was 87.2% (inactive) and 88.6% (inactive); in the experiment with OVCAR-4 ovarian, 60% (inactive) and 92.5% (inactive); in the experiment with SK-OV-3 ovarian, 103% (inactive) and 106% (inactive). The growth in the experiment on IGROV1 ovarian was 102% (inactive) and 107% (inactive); in the experiment with OVCAR-3 ovarian, 41.8% (inactive); in the experiment on HS 578T breast, 96.8% (inactive); with NCI/ADR-RES ovarian it was 35.9% (inactive) and 103% (inactive); in the experiment on T-47D breast it was 5.88% (active) and 16.2% (inactive); in the experiment on BT-549 breast, 98.2% (inactive). Also, the growth in the experiment on MDA-MB-435 melanoma is 98.3% (inactive) and 98.4% (inactive); with SW-620 colon, 3.21% (active) and 7.75% (active); with MCF7 breast, 84.4% (inactive) and 78.6% (inactive); with HCT-116 colon it was 2.43% (active) and 17.7% (inactive); in the experiment on HCC-2998 colon it was 103% (inactive); with KM12 colon, 104% (inactive) and 103% (inactive).
Regarding `Cc1cc2c(cc1-c1ccnc(/C=C/C(=O)O)c1)C(C)(C)CCC2(C)C`, the growth was 91.9% (inactive) in the experiment on MOLT-4 leukemia; 77.9% (inactive) in the experiment with SR leukemia; 41.4% (inactive) with RPMI-8226 leukemia; 79% (inactive) in the experiment on OVCAR-8 ovarian; 104% (inactive) with OVCAR-4 ovarian; 98.1% (inactive) in the experiment on SK-OV-3 ovarian. Further, the growth in the experiment with IGROV1 ovarian is 100% (inactive); in the experiment on OVCAR-3 ovarian, 82.8% (inactive); with HS 578T breast, 59.6% (inactive); with NCI/ADR-RES ovarian, 87.8% (inactive); in the experiment with T-47D breast, 92.4% (inactive); in the experiment on BT-549 breast, 64.5% (inactive). Further, the growth is 92.5% (inactive) in the experiment with MDA-MB-435 melanoma; 95.9% (inactive) with SW-620 colon; 56% (inactive) in the experiment with MCF7 breast; 75.1% (inactive) in the experiment on HCT-116 colon; 103% (inactive) in the experiment with HCC-2998 colon; 86.3% (inactive) in the experiment on KM12 colon.

Source of the values: PubChem BioAssay (NCI).
